Holding throughout (assay): qHTS profiling for inhibitors of Plasmodium falciparum proliferation (AID 504749); note: nearly all actives have a fitted effect of over 60% in size
Details in all cases: P. falciparum in erythrocytes, SYBR Green DNA, 72 h; series mostly up to 28.7 µM

For assay [1], the system named is DIV17. A digest of the protocol:
(§1)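 Three-day growth assay of blood-stage parasites in erythrocytes (0.3% parasitemia, 2.5% hematocrit) at 37 C, 5% CO2, quantified by SYBR Green DNA staining after overnight detergent lysis.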

In assay [2] the test system is DIV30. A digest of the protocol: as §1
For assay [3], the system named is Dd2. A digest of the protocol:
as §1

For assay [4], the system named is ECU. In a few lines:
as §1

The subject of assay [5] is FAB9. In a few lines:
as §1

The test system of assay [6] is GB4. A digest of the protocol: as §1
Assay [7] concerns HB3. A digest of the protocol: as §1
Assay [8] deals with ICS. In a few lines: as §1
Assay [9] deals with JCK. A digest of the protocol:
as §1

For assay [10], the system named is N140. A digest of the protocol: as §1
Assay [11] deals with P93_24. In a few lines: as §1
In assay [12] the test system is P94_40. In a few lines: as §1
The test system of assay [13] is PAD. A digest of the protocol: as §1
Assay [14] concerns PC15. In a few lines: as §1
Assay [15] has as its system PC26. In a few lines: as §1
For assay [16], the system named is PC49. In a few lines: as §1
Assay [17] concerns SC27B. A digest of the protocol:
as §1

In assay [18] the test system is TAB109. In a few lines:
as §1

Assay [19] concerns TAB113. In a few lines:
as §1

The test system of assay [20] is TAB165. A digest of the protocol: as §1

For 14 compounds, Potency results are on record in PubChem BioAssay (NCATS).

The structures appear in SMILES notation. Inconclusive results are not listed. Activity calls are given as the source filed them. Calls come from the whole dose curve; as a rule, active = well fitted inhibition curve with a large enough effect; inconclusive = small, poorly fitted or top-dose-only effect; inactive = flat fitted curve, though single readings scatter.
Potency is the fitted concentration of half-maximal effect.

On to `Nc1ccc(C(=O)NCC(=O)O)cc1`, for which the Potency result in [1], in assay [2], in assay [3], in [4], in assay [5] and in assay [6] was “inactive” throughout. Also, the Potency result in assay [7], in assay [8], in [9], in [10], in assay [11] and in assay [12] was “inactive” throughout. Moreover, the Potency result in assay [13], in assay [14], in [15], in assay [16], in assay [17] and in [18] was “inactive” throughout. Moreover, the Potency result in [19] and in [20] was “inactive” in each case.

As for `O=C(O)c1ccc(S(=O)(=O)N(Cl)Cl)cc1`, the Potency result in assay [1], in assay [2], in assay [3], in assay [4], in assay [5] and in [6] was “inactive” throughout. Moreover, the Potency entry in assay [7], in assay [8], in assay [9], in assay [10], in assay [11] and in assay [12] was “inactive” throughout. The Potency entry in [13], in assay [14], in [15], in [16], in assay [17] and in assay [18] was “inactive” in each case. Moreover, the Potency result in assay [19] and in [20] was “inactive” in each case.

In the case of `CCOc1ccc(NC(C)=O)cc1`, the Potency result in assay [1], in assay [2], in assay [3], in assay [4], in assay [5] and in assay [6] was “inactive” each time. The Potency result in assay [7], in assay [8], in assay [9], in assay [10], in [11] and in assay [12] was “inactive” each time. In addition, the Potency result in assay [13], in assay [14], in assay [15], in [16], in assay [17] and in assay [18] was “inactive” throughout. Also, the Potency entry in assay [19] and in assay [20] was “inactive” in each case.

As for `CCCCC(CC)COC(=O)/C=C/c1ccc(OC)cc1` (stereo not drawn), the Potency result in [1], in assay [2], in assay [3], in assay [4], in assay [5] and in assay [6] was “inactive” each time. The Potency result in [7], in assay [8], in [9], in [10], in assay [11] and in assay [12] was “inactive” each time. Moreover, the Potency entry in assay [13], in assay [14], in assay [15], in assay [16], in [17] and in assay [18] was “inactive” throughout. Also, the Potency result in [19] and in assay [20] was “inactive” in each case.

`CCCCCCCCOc1ccc(C(=O)c2ccccc2)c(O)c1`: the Potency result in assay [1], in assay [2], in [3], in assay [4], in assay [5] and in assay [6] was “inactive” each time. Besides, the Potency result in assay [7], in [8], in [9], in assay [10], in [11] and in assay [12] was “inactive” in each case. The Potency entry in assay [13], in assay [14], in assay [15], in assay [16], in assay [17] and in assay [18] was “inactive” throughout. Besides, the Potency result in [19] and in assay [20] was “inactive” throughout.

`COc1ccc(CN(CCN(C)C)c2ncccn2)cc1`: the Potency entry in [1], in [2], in [3], in assay [4], in assay [5] and in [7] was “inactive” throughout. The Potency result in assay [8], in assay [9], in assay [10], in assay [12], in assay [13] and in [14] was “inactive” in each case. For the same compound, the Potency entry in assay [15], in assay [16], in [17], in assay [18], in [19] and in assay [20] was “inactive” in each case. The Potency is 9.53 µM (active) in [6] and 7.94 µM (active) in [11].

On to `FC1(F)C(F)(F)C(F)(F)C2(F)C(F)(F)C(F)(F)C(F)(F)C(F)(F)C2(F)C1(F)F` (stereo not drawn), for which the Potency entry in assay [1], in [2], in [3], in assay [4], in assay [5] and in assay [6] was “inactive” in each case. Besides, the Potency result in [7], in assay [8], in assay [9], in assay [10], in assay [11] and in assay [12] was “inactive” each time. Further, the Potency entry in [13], in assay [14], in assay [15], in assay [16], in assay [17] and in assay [18] was “inactive” throughout. Further, the Potency entry in assay [19] and in assay [20] was “inactive” throughout.

Take `CCOC(=O)C(C#N)=C(c1ccccc1)c1ccccc1`: the Potency entry in assay [1], in assay [2], in assay [3], in assay [4], in assay [5] and in [6] was “inactive” throughout. Moreover, the Potency result in [7], in assay [8], in [9], in [10], in assay [11] and in assay [12] was “inactive” throughout. For the same compound, the Potency result in assay [13], in assay [14], in [15], in assay [16], in assay [17] and in assay [18] was “inactive” throughout. Besides, the Potency result in [19] and in assay [20] was “inactive” in each case.

As for `Oc1ccccc1C=NCc1ccccc1`, the Potency entry in assay [1], in assay [2], in [3], in assay [4], in assay [5] and in assay [6] was “inactive” each time. Moreover, the Potency entry in [7], in assay [8], in assay [9], in assay [10], in assay [11] and in [12] was “inactive” in each case. Moreover, the Potency result in [13], in assay [14], in assay [15], in assay [16], in assay [17] and in [18] was “inactive” throughout. Besides, the Potency entry in assay [19] and in assay [20] was “inactive” each time.

Consider `CCCCN=C(N)N=C(N)N`, for which the Potency entry in assay [1], in [2], in [3], in [4], in assay [5] and in [6] was “inactive” throughout. For the same compound, the Potency result in assay [7], in assay [8], in [9], in assay [10], in [11] and in assay [12] was “inactive” throughout. The Potency result in assay [13], in [14], in assay [15], in [16], in assay [17] and in assay [18] was “inactive” in each case. The Potency entry in assay [19] and in [20] was “inactive” in each case.

Regarding `N=C(N)N1CCc2ccccc2C1`, the Potency result in [1], in assay [2], in assay [3], in [4], in assay [5] and in assay [6] was “inactive” in each case. Further, the Potency entry in assay [7], in assay [8], in assay [9], in [10], in assay [11] and in assay [12] was “inactive” throughout. Also, the Potency result in [13], in assay [14], in assay [15], in [16], in assay [17] and in assay [18] was “inactive” throughout. Besides, the Potency entry in assay [19] and in [20] was “inactive” throughout.

As for `COc1cc(C)nc(-n2nc(C)cc2OC)n1`, the Potency result in assay [1], in assay [2], in assay [3], in [4], in assay [5] and in assay [6] was “inactive” in each case. The Potency result in assay [7], in [8], in assay [9], in assay [10], in assay [11] and in [12] was “inactive” throughout. Moreover, the Potency result in assay [13], in [14], in assay [15], in assay [16], in [17] and in assay [18] was “inactive” each time. Besides, the Potency entry in [19] and in assay [20] was “inactive” each time.

Regarding `CC(=O)N[C@@H](CCC(=O)O)C(=O)O`, the Potency result in assay [1], in [2], in assay [3], in assay [4], in assay [5] and in assay [7] was “inactive” each time. Further, the Potency entry in assay [8], in assay [9], in assay [10], in assay [11], in assay [13] and in assay [14] was “inactive” throughout. For the same compound, the Potency entry in [15], in assay [16], in assay [17], in [18], in assay [19] and in [20] was “inactive” in each case.

Turning to `CCCCCCCC/C=C\CCCCCCCCN`, the Potency result in [1], in [2], in assay [3], in assay [4], in [5] and in [6] was “inactive” each time. The Potency entry in assay [7], in assay [8], in assay [9], in [10], in assay [11] and in assay [12] was “inactive” each time. For the same compound, the Potency entry in assay [13], in assay [14], in assay [15], in assay [16], in assay [17] and in assay [18] was “inactive” throughout. Also, the Potency result in assay [19] and in [20] was “inactive” in each case.
